Bioassay records: PubChem, National Center for Advancing Translational Sciences (NCATS)
Compounds with a hit are over-represented: about 10% of the library has one in this group of screens.
ELG1 DNA repair = qHTS screen for small molecules that inhibit ELG1-dependent DNA repair in human embryonic kidney (HEK293T) cells expressing luciferase-tagged ELG1. Potency, µM (doses to about 46.1 µM), for the others: top-dose activity change, negative = inhibition, hits mostly inhibitors. AID 504467, 2011. 330,000 compounds, 2.3% hits. HEK293T ELG1-luciferase reporter, luminescence, 16 h; DNA damage induced by 5-fluorouridine; note: % is set by controls: 0 for no effect and ±100 for the full control effect; nearly all actives have a fitted effect of over 55% in size
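In this reporter screen, reduction of luminescence relative to DMSO vehicle indicated activity. Compounds and 5-fluorouridine were added together to 2,000 cells per well, incubated for 16 hr at 37 °C, then developed with ONE-Glo.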
SW480 rereplic = A quantitative high throughput screen for small molecules that induce DNA re-replication in SW480 colon adenocarcinoma cells. SW480 DNA re-replication, Hoechst DNA content imaging, 48 h. Potency, µM (top dose mostly 46.1 µM), for the others: at the top dose re-replication activation, usual class: activators. 340,000 compounds, 1.8% hits. AID 624297, 2012; note: % of control where 0% means no effect; nearly all actives have a fitted effect of over 55% in size
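Image-based read-out: total Hoechst fluorescence of nuclei (405 nm excitation, 500-530 nm emission), with hits raising the fraction of high-intensity nuclei. SW480 colon cells incubated 48 hr with compounds at 37 C.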
Gal4-VP16 FLuc = VP16 counterscreen qHTS for inhibitors of ROR gamma transcriptional activity; Drosophila S2 Gal4-VP16 UAS-luciferase, luminescence, 20 h; Potency, µM (doses to about 53.6 µM), for the others: at the top dose activity, negative = inhibition, actives largely listed as inhibitors; 310,000 compounds, 3.5% hits;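 note: Gal4-VP16 expression switched on by copper sulfate through the metallothionein promoter; % is set by controls: 0 for no effect and ±100 for the full control effect; nearly all actives have a fitted effect of over 50% in size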
RORgamma inh = qHTS for inhibitors of ROR gamma transcriptional activity; Nuclear receptor ROR-gamma (Mus musculus), P51450; Drosophila S2 Gal4-RORgamma UAS-luciferase reporter, 20 h; Potency, µM (highest dose often 53.6 µM), without a hit: at the highest dose activity change, negative = inhibition, usual class: inhibitors; 310,000 compounds, 5.4% hits; AID 2551, 2010; note: % is set by controls: 0 for no effect and ±100 for the full control effect; nearly all actives have a fitted effect of over 60% in size
Target sequence (P51450 whole entry, looked up, the tested form may be a part): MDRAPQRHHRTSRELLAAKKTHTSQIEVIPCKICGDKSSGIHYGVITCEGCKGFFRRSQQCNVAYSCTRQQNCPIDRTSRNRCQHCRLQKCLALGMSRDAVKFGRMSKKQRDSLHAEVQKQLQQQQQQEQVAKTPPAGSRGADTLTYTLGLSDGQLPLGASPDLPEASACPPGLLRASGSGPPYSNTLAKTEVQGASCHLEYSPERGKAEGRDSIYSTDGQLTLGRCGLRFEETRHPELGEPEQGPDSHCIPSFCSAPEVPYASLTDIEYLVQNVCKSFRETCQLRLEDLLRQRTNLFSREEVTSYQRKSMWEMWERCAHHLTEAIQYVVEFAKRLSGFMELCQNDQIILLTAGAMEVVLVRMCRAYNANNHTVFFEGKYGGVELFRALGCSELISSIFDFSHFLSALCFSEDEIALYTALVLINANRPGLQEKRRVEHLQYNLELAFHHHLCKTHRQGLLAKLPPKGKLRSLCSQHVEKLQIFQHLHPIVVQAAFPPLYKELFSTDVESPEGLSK
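Stably transfected Drosophila Schneider cells are the test system, with ROR gamma fused to Gal4 and luciferase under UAS control; luminescence is read after 20 hr of 700 uM copper sulfate induction at ambient temperature.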
MCF10A rerep = A quantitative high throughput screen for small molecules that induce DNA re-replication in MCF 10a normal breast cells | MCF 10A DNA re-replication, Hoechst nuclear intensity, 48 h | AID 624296, 2012 | Potency, µM (titrated, usually from 46.1 µM), for the others: at the highest dose activity, positive = re-replication, most hits filed as activators | 350,000 compounds, 2.9% hits; note: % of control where 0% means no effect; nearly all actives have a fitted effect of over 50% in size
ELG1 FLuc counter = qHTS screen for small molecules that inhibit ELG1-dependent DNA repair: Hit Confirmation in Cell-Based Luciferin Assay | cell-free firefly luciferase luminescence counter-screen, ViewLux | shares compounds with ELG1 DNA repair | 350 compounds, 3% hits | Potency, µM (doses to about 46.1 µM), inactives show at the highest dose activity change, negative = inhibition, hits mostly inhibitors; note: % is set by controls: 0 for no effect and ±100 for the full control effect
ELG1-Luc inh = HTS assay for small molecules that inhibit ELG1-dependent DNA repair in human embryonic kidney (HEK293T) cells expressing luciferase-tagged ELG1: Hit Confirmation | Potency, µM (series often up to 46.1 µM), for inactives: at the top dose activity change, negative = inhibition, hits mostly inhibitors | 670 compounds, 68% hits | HEK293T ELG1-luciferase levels, luminescence; cells co-treated with 5-fluorouridine | AID 624248, 2012 | shares compounds with ELG1 DNA repair; note: % is set by controls: 0 for no effect and ±100 for the full control effect; nearly all actives have a fitted effect of over 55% in size
ELG1-Luc MMS = inhibits ELG1-dependent repair under MMS stimulation in HEK293T cells; Potency, µM (highest dose often 46.1 µM), inactives show at the highest dose activity change, negative = inhibition, actives largely listed as inhibitors; 670 compounds, 53% hits; HEK293T luciferase-tagged ELG1 level, MMS stimulated; shares compounds with ELG1 DNA repair; note: % is set by controls: 0 for no effect and ±100 for the full control effect; nearly all actives have a fitted effect of over 60% in size
ELG1 5-FU = qHTS screen for small molecules that inhibit ELG1-dependent DNA repair: Hit Confirmation with 5FU Viability; 670 tested, under 10 active; Potency, µM (highest dose often 46.1 µM), for the others: at the highest dose activity change, negative = viability loss, usual class: cytotoxic; cell viability with 5-FU, ELG1-dependent repair; shares compounds with ELG1 DNA repair;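 note: ELG1-luc HEK293T cells cotreated with 5-fluorouridine at 10 µM final; viability measured 16 h after compound addition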
ELG1 MMS viab = qHTS screen for small molecules that inhibit ELG1-dependent DNA repair: Hit Confirmation with MMS Viability | shares compounds with ELG1 DNA repair | Cell viability with MMS, ELG1-dependent DNA repair | Potency, µM (highest dose often 46.1 µM), for the others: at the highest dose activity change, negative = viability loss, usual class: cytotoxic | 670 compounds, 33% hits;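 note: ELG1-luc HEK293T cells co-treated with 10 µM MMS; viability read 16 h after compound addition; % is set by controls: 0 for no effect and ±100 for the full control effect; nearly all actives have a fitted effect of over 60% in size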
Cell viab unstim = qHTS screen for small molecules that inhibit ELG1-dependent DNA repair: Hit Confirmation with Unstimulated Viability Assay; Potency, µM (series often up to 45.9 µM), inactives show at the highest dose activity change, negative = loss of viability, actives largely listed as cytotoxic; cell viability counter-screen, unstimulated, luminescence; shares compounds with ELG1 DNA repair; 900 compounds, 8% hits;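 note: compound exposure lasted 16 hours before reading; % is set by controls: 0 for no effect and ±100 for the full control effect; nearly all actives have a fitted effect of over 55% in size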
FLuc enzyme = qHTS screen for small molecules that inhibit ELG1-dependent DNA repair: Hit Confirmation in Biochemical Luciferin Assay; shares compounds with ELG1 DNA repair; purified firefly luciferase, luminescence counter-screen; Potency, µM (top dose mostly 57.5 µM), inactives show at the highest dose activity, negative = inhibition, usual class: inhibitors; 350 compounds, 10% hits; AID 624253, 2012; note: % is set by controls: 0 for no effect and ±100 for the full control effect
* marks the source's active call; other numbers are inactive results; ? = inconclusive; / = no result given. Calls come from the whole dose curve; as a rule, active = well fitted curve in the direction sought with a large enough effect; inconclusive = small, poorly fitted or top-dose-only effect, or another doubt; inactive = no such curve, though single readings can be large; an effect the other way counts as inactive or inconclusive. Potency is the fitted concentration of half-maximal effect.

SMILES	ELG1 DNA repair	SW480 rereplic	Gal4-VP16 FLuc	RORgamma inh	MCF10A rerep	ELG1-Luc inh	ELG1-Luc MMS	ELG1 5-FU	ELG1 MMS viab	Cell viab unstim	others
O=C(/C=C/c1ccc(O)cc1)c1ccccc1	?	30%	-18%	?	?	/	/	/	/	/
CC(C)(C)OC(=O)C[C@@H]1C/C=C\C[C@@H](CC(=O)N[C@H](CO)Cc2ccccc2)C(=O)N2CCC[C@H]2COC1=O	2.9µM*	7%	/	/	21%	?	?	-2%	-7%	?
O=C(CSc1nnc(-c2ccc(F)cc2)o1)Nc1ccc(S(=O)(=O)N2CCCCCC2)cc1	-3%	?	-5%	-22%	24%	/	/	/	/	?	ELG1 FLuc counter=-5%;FLuc enzyme=-7%
COc1ccccc1NC(=O)c1cc2c(CO)cnc(C)c2oc1=Nc1ccc(OC)c(OC)c1	2.9µM*	-12%	-18%	-1%	-4%	0.89µM*	?	?	?	?
O=c1c2ccccc2oc2ccc(-c3ccoc3)cc12	/	/	/	/	/	/	/	/	/	?
COc1ccccc1NC1CCCCC1NS(=O)(=O)c1ccccc1 (configuration not stated)	-3%	-1%	11%	-16%	0%	/	/	/	/	/
O=C(C1=C[C@H](c2ccc(Br)cc2)C[C@H](OCc2ccc(CO)cc2)O1)N1CCN(Cc2ccc3c(c2)OCO3)CC1	9.2µM*	0%	-29%	12%	?	7.9µM*	?	?	-6%	?	ELG1 FLuc counter=?;FLuc enzyme=-9%
O=C(NC1CCCC1)c1cc(-c2cccs2)on1	?	0%	-14%	?	15%	/	/	/	/	-12%
CC(C)CN(C)c1ccc(/C=C2\C=Cc3ccccc32)cc1	/	/	/	/	/	/	/	/	/	?
Cc1cc(C)nc(/N=C(/NC(=O)Nc2cccc(Cl)c2)Nc2ccccc2)n1	-17%	-7%	5%	14%	-2%	/	/	/	/	/
C[C@H](Cc1nc2c(cnn2-c2ccccc2Cl)c(=O)[nH]1)C(F)(F)F	/	/	1%	0%	/	/	/	/	/	/
Cc1cc(NNC(=O)Nc2cccc(Cl)c2)nc2c1c(C)nn2C	0.73µM*	/	11µM*	?	/	?	0.79µM*	-2%	1µM*	-10%	ELG1 FLuc counter=-8%;FLuc enzyme=-1%
O=C(NOCc1ccccc1)c1ccccc1	?	4%	/	/	-6%	/	/	/	/	-12%
CCOc1cc(-c2cc(-c3ccc(N)cc3)nc(N)c2C#N)ccc1O	?	?	-4%	-22%	12µM*	/	/	/	/	/
CCCCCOc1ccc(/C(C)=N/NC2=NCCN2)cc1	-13%	?	-11%	?	20%	/	/	/	/	/
S=c1[nH]nc(COc2ccccc2)n1-c1ccc(Cl)cc1	/	29%	/	/	2%	/	/	/	/	/
C/C(CC(=O)Nc1ccc2c(c1)OCO2)=N\NC(=O)c1ccccc1N	5%	?	-6%	-34%	-15%	/	/	/	/	/
O=S(=O)(Nc1cccc(-c2cn3cccnc3n2)c1)c1ccc(Cl)cc1	-1%	26%	-13%	?	18%	/	/	/	/	/
Cc1ccc(NC(=O)c2nc[nH]c2C(=O)NCCCCNC(=O)c2[nH]cnc2C(=O)Nc2ccc(C)cc2)cc1	0.73µM*	-1%	/	/	-1%	1.3µM*	1.8µM*	-23%	?	-12%	ELG1 FLuc counter=0%;FLuc enzyme=-3%
O=C(N/N=C/c1c(-c2ccccc2)[nH]c2ccccc12)c1cccnc1	-12%	23µM*	-19%	17%	?	/	/	/	/	/
O=S(=O)(c1cc(F)ccc1F)N1CCN(c2ncnc3ccccc23)CC1	4.6µM*	18µM*	/	/	5.8µM*	6.3µM*	2.2µM*	-14%	2.5µM*	?
CC(=O)n1cc([C@@H]2C=C(C(=O)N3CCN(Cc4ccc5c(c4)OCO5)CC3)O[C@H](OCCCCO)C2)c2ccccc21	18µM*	1%	-6%	39%	?	?	8%	-6%	-16%	?	ELG1 FLuc counter=-9%;FLuc enzyme=-16%
C=CCNC1=C(Cl)C(=O)N(Cc2ccccc2)C1=O	3%	-22%	-3%	9%	-37%	/	/	/	/	/
COc1ccc2cc3c(N)nn(C(=O)c4ccc(F)cc4)c3nc2c1	4.1µM*	?	-10%	-6%	?	2.5µM*	4.4µM*	8%	5%	-4%
COc1cc2c(cc1OC)CN(C(=O)c1nn(Cc3ccccc3)c(=O)c3ccccc13)CC2	2.6µM*	4%	/	/	8%	1.1µM*	?	?	?	?
